The values that follow come from PubChem BioAssay (NCI).

Structures are written as SMILES. This is part of a sample that, as a whole, favours compounds with a hit. Of some 83,000 tested, about 20% had one in any assay.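 Interpretation: 100, growth as untreated; towards 0, rising growth inhibition; 0, no net growth; 0 to -100, cell death. Compounds scoring below 10 were considered active.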 Unmarked numbers belong to inactive results. Activity calls are given as the source filed them.

Some test systems named below: DU-145 prostate; K-562 leukemia; MALME-3M melanoma; MDA-MB-231 breast; RXF 393 renal; SF-268 CNS; SF-295 CNS; SF-539 CNS; UACC-257 melanoma; M14 melanoma; HT29 colon; SNB-75 CNS; SNB-19 CNS; U251 CNS; SK-MEL-5 melanoma; UACC-62 melanoma; LOX IMVI melanoma; SK-MEL-28 melanoma; PC-3 prostate.
Holding throughout (experiment): NCI-60 one-dose screen, 48 h (100 = growth as untreated, 0 = no growth, -100 = all killed)
Conditions in all cases: 10 µM unless noted

Regarding `COc1ccc(C2=CC(c3cc(OC)c(OC)c(OC)c3)n3ncnc3N2)cc1` (centres undefined), the growth is -24.7% (active) with DU-145 prostate; 9.56% (active) in the test with K-562 leukemia; 75.8% in the test on MALME-3M melanoma; 8.42% (active) in the test with MDA-MB-231 breast; 71.1% in the test with RXF 393 renal; 31.4% in the test with SF-268 CNS. Also, the growth is 13.5% with SF-295 CNS; -1.69% (active) in the test with SF-539 CNS; 56.5% with UACC-257 melanoma; -2.18% (active) in the test on M14 melanoma; 1.66% (active) in the test with HT29 colon; 40.4% in the test with SNB-75 CNS. Besides, the growth in the test with SNB-19 CNS is 36%; in the test on U251 CNS, 6.34% (active); in the test with SK-MEL-5 melanoma it was 1.68% (active); in the test with UACC-62 melanoma it was 51.9%; with LOX IMVI melanoma it was 22.2%; in the test on SK-MEL-28 melanoma it was 54.3%.

With `C=C(c1ccc(OC)c(/C=C/C(=O)c2ccc3c(c2)OCO3)c1)c1cc(OC)c(OC)c(OC)c1`, the growth in the test on DU-145 prostate was 9.67% (active); in the test on K-562 leukemia, 6.89% (active); in the test with MALME-3M melanoma, 67.2%; with MDA-MB-231 breast it was 29%; in the test with RXF 393 renal it was 3.52% (active); in the test on SF-268 CNS, 19.3%. Further, the growth with SF-295 CNS is 10.7%; in the test with SF-539 CNS, -21.8% (active); with UACC-257 melanoma, 58.7%; with M14 melanoma, 11.3%; in the test on HT29 colon, 10.2%; in the test with SNB-75 CNS, 5.07% (active). Besides, the growth with SNB-19 CNS was 30.9%; in the test with U251 CNS it was 11%; with PC-3 prostate, 26.5%; with SK-MEL-5 melanoma it was 0.661% (active); in the test with UACC-62 melanoma, 2.65% (active); in the test on LOX IMVI melanoma, -51.1% (active). In the test on SK-MEL-28 melanoma, the growth was 11.5%.

For the molecule `NC(=O)c1cccc([C@@H]2O[C@H](CO)[C@@H](O)[C@H]2O)c1`, the growth with DU-145 prostate is 66.5%; in the test on K-562 leukemia it was 27%; in the test on MALME-3M melanoma, 103%; with MDA-MB-231 breast, 55.5%; in the test with RXF 393 renal, 73.3%; in the test with SF-268 CNS it was 48%. Further, the growth with SF-295 CNS is 65.7%; in the test with SF-539 CNS, 14.4%; in the test with UACC-257 melanoma it was 97.7%; in the test with M14 melanoma, 17.1%; in the test on HT29 colon it was 54%; in the test on SNB-75 CNS, 9.91% (active). For the same molecule, the growth with SNB-19 CNS is 54.2%; in the test on U251 CNS, 41.1%; in the test with PC-3 prostate it was 47.8%; with SK-MEL-5 melanoma, 97.4%; in the test with UACC-62 melanoma, 88.6%; with SK-MEL-28 melanoma, 62.1%.

Consider `C=C1C(=O)O[C@H]2[C@H]1CC/C(COC(=O)c1ccc(C(=O)O)s1)=C\CC[C@@]1(C)O[C@@H]21`, for which the growth in the test on DU-145 prostate was 18.6%; in the test with K-562 leukemia, 3.11% (active); in the test on MALME-3M melanoma, 3.09% (active); in the test with MDA-MB-231 breast, -3.52% (active); in the test with RXF 393 renal it was -56% (active); with SF-268 CNS, 24.2%. In addition, the growth in the test with SF-295 CNS was 81%; in the test on SF-539 CNS, -25.7% (active); in the test on UACC-257 melanoma, 52.7%; with M14 melanoma, 23.1%; in the test on HT29 colon, 7.91% (active); in the test with SNB-75 CNS it was 71.2%. The growth in the test on SNB-19 CNS is 48%; with U251 CNS, 22.4%; in the test with PC-3 prostate, 18.1%; in the test with SK-MEL-5 melanoma, 91.4%; in the test on UACC-62 melanoma, 3.21% (active); in the test with LOX IMVI melanoma it was -55.2% (active). Besides, in the test on SK-MEL-28 melanoma, the growth is 11.7%.

On to `CCN(CC)c1ccc(CNc2cc(C)nc3ccccc23)cc1`, for which the growth in the test with DU-145 prostate is 77.8%; with K-562 leukemia, 31%; in the test on MALME-3M melanoma, 69.8%; in the test with MDA-MB-231 breast, 66.6%; in the test on RXF 393 renal, 68.8%; in the test with SF-268 CNS, 87.7%. Besides, the growth with SF-295 CNS is 50.9%; with SF-539 CNS it was 74.7%; in the test on UACC-257 melanoma, 62.5%; in the test with M14 melanoma, 64.8%; in the test on HT29 colon it was 43.3%; in the test on SNB-75 CNS, 75.2%. Moreover, the growth with SNB-19 CNS is 73.8%; in the test with U251 CNS, 63.9%; with PC-3 prostate it was 64%; in the test with SK-MEL-5 melanoma, 9.25% (active); in the test with UACC-62 melanoma, 68.5%; in the test with LOX IMVI melanoma, 65%. Further, the growth in the test on SK-MEL-28 melanoma is 78.4%.

Take `Cc1[nH]c(C2CC(c3ccc(C(F)(F)F)c(F)c3)=NN2c2ccccc2)c(C)c1C(=O)NCC(F)(F)F` (centres undefined): the growth was 94.7% with DU-145 prostate; 76% with K-562 leukemia; 79.7% with MALME-3M melanoma; 88.8% in the test with MDA-MB-231 breast; 80.8% in the test with RXF 393 renal; 84.7% with SF-268 CNS. Moreover, the growth with SF-295 CNS was 87.1%; in the test with SF-539 CNS, 94.4%; in the test on UACC-257 melanoma, 97.6%; with M14 melanoma, 94.8%; with HT29 colon it was 84.6%; with SNB-75 CNS, 82.5%. The growth with SNB-19 CNS was 85.6%; with U251 CNS, 91%; in the test on PC-3 prostate it was 74.6%; with SK-MEL-5 melanoma, 95.7%; with UACC-62 melanoma it was 75.5%; in the test on LOX IMVI melanoma it was 88.6%. Further, the growth in the test with SK-MEL-28 melanoma is 96.9%.

Take `[2H]C([2H])([2H])Oc1ccc(F)cc1/C=C/C(=O)/C=C(/C=C/c1cc(F)ccc1OC([2H])([2H])[2H])OB(F)F`: the growth was 85.1% in the test on DU-145 prostate; 47.6% in the test on K-562 leukemia; 68.7% with MALME-3M melanoma; 98.4% in the test with MDA-MB-231 breast; 100% in the test with RXF 393 renal; 98.6% in the test with SF-268 CNS. The growth was 101% with SF-295 CNS; 113% with SF-539 CNS; 78.7% in the test on UACC-257 melanoma; 70.1% with M14 melanoma; 80.2% with HT29 colon; 94% in the test with SNB-75 CNS. Besides, the growth with SNB-19 CNS is 94.9%; in the test with U251 CNS it was 43.3%; in the test on PC-3 prostate, 66.7%; with SK-MEL-5 melanoma, 94.5%; in the test with UACC-62 melanoma, 68.8%; in the test with LOX IMVI melanoma it was 57.1%. In addition, in the test on SK-MEL-28 melanoma, the growth was 94.2%.

On to `O=C(Nc1ncc(Cc2cc(C(F)(F)F)ccc2Cl)s1)c1cccs1`, for which the growth in the test with DU-145 prostate was 72.7%; with K-562 leukemia, 10.7%; in the test on MALME-3M melanoma, 50.7%; in the test with MDA-MB-231 breast, 77.8%; in the test on RXF 393 renal, 42.7%; in the test on SF-268 CNS it was 63.9%. Moreover, the growth was 41% in the test with SF-295 CNS; 79.7% in the test with SF-539 CNS; 73.3% in the test on UACC-257 melanoma; 49.3% in the test with M14 melanoma; 18.6% in the test on HT29 colon; 72% in the test on SNB-75 CNS. Besides, the growth in the test with SNB-19 CNS is 65%; with U251 CNS, 42.5%; with SK-MEL-5 melanoma, 37.7%; in the test with UACC-62 melanoma, 46.1%; with LOX IMVI melanoma it was 58.8%; in the test with SK-MEL-28 melanoma it was 67.5%.
